In PubChem BioAssay (NCATS):
Inconclusive results are not listed. Where a call stands in place of a potency, no number is given. Active and inactive are the calls of the source. Calls follow the shape of the dose curve; as a rule, active = well fitted inhibition curve with a large enough effect; inconclusive = small, poorly fitted or top-dose-only effect; inactive = flat fitted curve, though single readings scatter.

Legend:
Test in all cases: qHTS profiling for inhibitors of Plasmodium falciparum proliferation (AID 504749); also: nearly all actives have a fitted effect of over 60% in size
Conditions in all cases: P. falciparum in erythrocytes, SYBR Green DNA, 72 h; series mostly up to 28.7 µM
3D7 = system: 3D7
Procedure, shortened: (§1)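 In a 72 h erythrocytic culture (37 C, humidified, 5% CO2) at 2.5% hematocrit and 0.3% starting parasitemia, compounds were tested; SYBR Green I in detergent lysis buffer stained parasite DNA overnight.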

7G8 = system: 7G8
Procedure, shortened: as §1

AA1029 = system: AA1029
Procedure, shortened: as §1

AS120 = system: AS120
Procedure, shortened: as §1

ATS189 = system: ATS189
Procedure, shortened: as §1

ATS95 = system: ATS95
Procedure, shortened: as §1

C2A = system: C2A
Procedure, shortened: as §1

CP185 = system: CP185
Procedure, shortened: as §1

CP191 = system: CP191
Procedure, shortened: as §1

CP194 = system: CP194
Procedure, shortened: as §1

CP201 = system: CP201
Procedure, shortened: as §1

CP203 = system: CP203
Procedure, shortened: as §1

CP211 = system: CP211
Procedure, shortened: as §1

CP215 = system: CP215
Procedure, shortened: as §1

CP217 = system: CP217
Procedure, shortened: as §1

CP237 = system: CP237
Procedure, shortened: as §1

CP238 = system: CP238
Procedure, shortened: as §1

CP247 = system: CP247
Procedure, shortened: as §1

CP250 = system: CP250
Procedure, shortened: as §1

CP192 = system: CP192
Procedure, shortened: as §1
Potency is read from the fitted curve at half-maximal effect.

SMILES | Potency (3D7) | Potency (7G8) | Potency (AA1029) | Potency (AS120) | Potency (ATS189) | Potency (ATS95) | Potency (C2A) | Potency (CP185) | Potency (CP191) | Potency (CP194) | outcome (CP201) | Potency (CP203) | Potency (CP211) | Potency (CP215) | Potency (CP217) | Potency (CP237) | Potency (CP238) | Potency (CP247) | Potency (CP250) | Potency (CP192)
NC[C@H](O)c1ccc(O)c(O)c1 | inactive | inactive | inactive | inactive | inactive | inactive | inactive | inactive | inactive | inactive | inactive | inactive | inactive | inactive | inactive | inactive | inactive | inactive | inactive | 
CC(C[N+](C)(C)C)OC(N)=O (configuration not stated) | inactive | inactive | inactive | inactive | inactive | inactive | inactive | inactive | inactive | inactive | inactive | inactive | inactive | inactive | inactive | inactive | inactive | inactive | inactive | inactive
Cc1[nH]c(=O)c(C#N)cc1-c1ccc2nccn2c1 | inactive | inactive | inactive | inactive | inactive | inactive | inactive | inactive | inactive | inactive | inactive | inactive | inactive | inactive | inactive | inactive | inactive | inactive | inactive | inactive
O=c1[nH]cnc2[nH]ncc12 | inactive | inactive | inactive | inactive | inactive | inactive | inactive | inactive | inactive | inactive | inactive | inactive | inactive | inactive | inactive | inactive | inactive | inactive | inactive | inactive
NS(=O)(=O)c1cc2c(cc1Cl)NC=NS2(=O)=O | inactive | inactive | inactive | inactive | inactive | inactive | inactive | inactive | inactive | inactive | inactive | inactive | inactive | inactive | inactive | inactive | inactive | inactive | inactive | inactive
N=c1nc(N2CCCCC2)cc(N)n1O | inactive | inactive | inactive | inactive | inactive | inactive | inactive | inactive | inactive | inactive | inactive | inactive | inactive | inactive | inactive | inactive | inactive | inactive | inactive | inactive
CC(=O)Oc1ccccc1C(=O)O | inactive | inactive | inactive | inactive | inactive | inactive | inactive | inactive | inactive | inactive | inactive | inactive | inactive | inactive | inactive | inactive | inactive | inactive | inactive | inactive
NCCCC(N)(C(=O)O)C(F)F (configuration not stated) | inactive | inactive | inactive | inactive | inactive | inactive | inactive | inactive | inactive | inactive | inactive | inactive | inactive | inactive | inactive | inactive | inactive | inactive | inactive | inactive
Nc1ccc(S(=O)(=O)Nc2ccnn2-c2ccccc2)cc1 | inactive | inactive | inactive | inactive | inactive | inactive | inactive | inactive | inactive | inactive | inactive | inactive | inactive |  | inactive | inactive | inactive | inactive | inactive | inactive
Nc1nc2c(ncn2COCCO)c(=O)[nH]1 | inactive | inactive | inactive | inactive | inactive | inactive | inactive | inactive | inactive | inactive | inactive | inactive | inactive | inactive | inactive | inactive | inactive | inactive | inactive | inactive
CCCc1nn(C)c2c(=O)[nH]c(-c3cc(S(=O)(=O)N4CCN(C)CC4)ccc3OCC)nc12 | inactive | 11.2 µM (active) | inactive | inactive | inactive | inactive | inactive | inactive | inactive | inactive | inactive | inactive | inactive | inactive | inactive |  | inactive | inactive | inactive | inactive
NC(=O)c1cnccn1 | inactive | inactive | inactive | inactive | inactive | inactive | inactive | inactive | inactive | inactive | inactive | inactive | inactive | inactive | inactive | inactive | inactive | inactive | inactive | inactive
O=NN(CCCl)C(=O)NCCCl | inactive | inactive | inactive | inactive | inactive | inactive | inactive | inactive | inactive | inactive | inactive | inactive | inactive | inactive | inactive | inactive | inactive | inactive | inactive | inactive
N#Cc1ccc(C(c2ccc(C#N)cc2)n2cncn2)cc1 | inactive | inactive | inactive | inactive | inactive | inactive | inactive | inactive | inactive | inactive | inactive | inactive | inactive | inactive | inactive | inactive | inactive | inactive | inactive | inactive
Cc1ccc(N(CC2=NCCN2)c2cccc(O)c2)cc1 | inactive | inactive | inactive | inactive | inactive | inactive | inactive | inactive | inactive | inactive | inactive | inactive | inactive | inactive | inactive | inactive | inactive | inactive | inactive | inactive
N[C@@H]1CONC1=O | inactive | inactive | inactive | inactive | inactive | inactive | inactive | inactive | inactive | inactive | inactive | inactive | inactive | inactive | inactive | inactive | inactive |  | inactive | inactive
Cc1[nH]c(=O)c(C#N)cc1-c1ccncc1 | inactive | inactive | inactive | inactive | inactive | inactive | inactive | inactive | inactive | inactive | inactive | inactive | inactive | inactive | inactive | inactive | inactive | inactive |  | inactive
O=C1CCC(N2C(=O)c3ccccc3C2=O)C(=O)N1 (configuration not stated) | inactive | inactive | inactive | inactive | inactive | inactive | inactive | inactive | inactive | inactive | inactive | inactive | inactive | inactive | inactive | inactive | inactive | inactive | inactive | inactive
CC(C)C[C@H](NC(=O)[C@@H](O)[C@H](N)Cc1ccccc1)C(=O)O | 2.51 µM (active) | 4.47 µM (active) | 5.62 µM (active) | 6.31 µM (active) | 8.91 µM (active) | 7.94 µM (active) | 3.98 µM (active) | 11.2 µM (active) | 5.01 µM (active) | 6.75 µM (active) |  | 6.01 µM (active) | 6.01 µM (active) | 6.75 µM (active) | 6.31 µM (active) | 4.47 µM (active) | 12.6 µM (active) | 6.31 µM (active) | 10 µM (active) | 
CCc1ccc(CCOc2ccc(CC3SC(=O)NC3=O)cc2)nc1 (configuration not stated) | inactive | inactive | inactive | inactive | inactive | inactive | inactive | inactive | inactive | inactive | inactive | inactive | inactive | inactive | inactive | inactive | inactive |  | inactive | inactive
